Measurements as given in the supplement of paper PMC7866885, “A novel bicyclic 2,4-diaminopyrimidine inhibitor of Streptococcus suis dihydrofolate reductase” (PeerJ, 2021).
± gives the standard deviation.

Key:
[1] = test system: Streptococcus suis HE06; assay: percent growth relative to DMSO control; higher = less growth inhibition; conditions: 10 µM; incubation time 18 h
Experimental: (§1)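 CLSI broth microdilution: 5x10^4 CFU of Streptococcus suis (strain P1/7 or HE06) incubated with 10 µM Pathogen Box compound in cation-adjusted Mueller Hinton broth, 37 °C, 5% CO2, 18 h. Growth read as OD600 and expressed as percent of the DMSO-treated control (100%); mean ± SD of three independent experiments.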

[2] = test system: Streptococcus suis P1/7; assay: as above; conditions: 10 µM; incubation time 18 h
Experimental: as §1

SMILES	percent growth [1] [%]	percent growth [2] [%]
CC(C(=O)N1CCCC1)N1CCN(S(=O)(=O)c2ccc(C(C)(C)C)cc2)CC1 (stereo unspecified)	84.8 ± 24	
O=C(NCc1nnc2n1CCCCC2)c1ccc(-c2ccc(F)cc2)o1	82.7 ± 15	106 ± 42
c1cc(C2=NCCN2)cc(-c2cc(-c3ccc(C4=NCCN4)cc3)no2)c1	103 ± 19	88.8 ± 25
COc1ccc(C2=NN(C3CCCCCC3)C(=O)C2(C)C)cc1OCCCCOc1ccc(-c2nn[nH]n2)cc1	2.58 ± 3.1	16.3 ± 27
O=C(Nc1ccc2c(c1)B(O)OC2)c1ccccc1C(F)(F)F	88.2 ± 15	88 ± 14
CCOc1ccccc1C(=O)Nc1cccc(-c2nc3ncccn3c2C)c1	88.1 ± 24	71.6 ± 8.8
COc1ccc(CCN2CCC(NCc3cccc(N(C)C)c3)CC2)cc1	98.6 ± 35	67.3 ± 22
CNc1cc(C)nc(C2CN(C(=O)c3n[nH]c4ccccc34)CCO2)c1 (stereo unspecified)	89.6 ± 5.4	105 ± 50
O=C(c1cc2ccccc2o1)N1CCN(Cc2ccc3c(c2)OCO3)CC1	84.6 ± 20	102 ± 20
Cc1cc(C)c2cc(C(=O)NC3CCCCCCC3)[nH]c2c1	90.5 ± 14	90.1 ± 32
CCOC(=O)c1noc(N)c1-c1ccccc1	107 ± 2.4	113 ± 32
COc1cc(CN2CCC3(C=Cc4ccccc43)CC2)cc2c1OCO2	82 ± 16	83.9 ± 5.5
Clc1ccc(CCNc2cc(-c3ccccc3)nc3ncnn23)cc1	79.8 ± 10	81.5 ± 18
Oc1c(I)cc(I)c2cccnc12	0.688 ± 0.61	-0.0569 ± 0.099
COc1cc(OC)cc(C(=O)NCC2Cc3cc(Cl)cc(-c4ccncc4)c3O2)c1 (stereo unspecified)	90 ± 28	65.4 ± 25
O=C(Nc1cccnc1)c1c(O)c2cccc3c2n(c1=O)CC3	78.3 ± 3.7	89.7 ± 27
O=C(NCCc1ccn(-c2ccccc2)n1)C1CCCCC1	97.3 ± 2.1	95 ± 23
CN1CCN(CCCOc2ncc(Nc3ncc(-c4ccc(C(F)(F)F)c(F)c4)nc3C(N)=O)cn2)CC1	114 ± 43	
N=C(N)c1ccc(-c2cc(-c3ccccc3)on2)cc1	85.2 ± 3	
CC(Oc1cccc(Cl)c1)C(=O)Nc1ccc2oc(-c3ccncc3)nc2c1 (stereo unspecified)	75.2 ± 17	77.5 ± 2.9
CC[C@H](CO)NCCN[C@H](CC)CO	88.7 ± 6.4	77 ± 21
Cc1cc(NCCc2ccccc2)nc(NC(=N)Nc2ccc(Cl)cc2)n1	148 ± 68	74.4 ± 13
CC(C)(C)OC(=O)N1CCN(c2nccc(-c3ccc(-c4ccc(Cl)cc4)s3)n2)CC1	88.2 ± 12	129 ± 42

SMILES	percent growth [1] [%]	percent growth [2] [%]
CC(C)NCC(=O)Nc1cccc(C(=O)Nc2cccc(C(F)(F)F)c2)c1	104 ± 4.8	125 ± 65
CCCc1ccc(S(=O)(=O)Nc2ccc(CN3CCN(CC4CC4)CC3)cc2)cc1	88 ± 15	94.1 ± 34
Cc1cc2ccccc2n1CC(=O)N1CC(C(=O)N2CCCCC2)Oc2ccccc21 (stereo unspecified)	71.6 ± 13	102 ± 19
CC(C)n1nc(-c2cc3c(Cl)cccc3[nH]2)c2c(N)ncnc21	112 ± 45	
CO[C@@H](C(=O)N1Cc2[nH]nc(NC(=O)c3ccc(N4CCN(C)CC4)cc3)c2C1)c1ccccc1	82.9 ± 11	86.3 ± 15
O=[N+]([O-])c1cn2c(n1)OC[C@@H](OCc1ccc(OC(F)(F)F)cc1)C2	110 ± 13	90 ± 13
CCOC(=O)c1cc(-c2csc(Nc3c(C)cc(C)cc3C)n2)on1	91.3 ± 6	108 ± 60
CCOc1ccccc1NC(C)C(=O)Nc1cc(C(F)(F)F)ccc1N1CCOCC1 (stereo unspecified)	115 ± 20	109 ± 31
CCc1nc2ccc(Cl)cn2c1C(=O)NCc1ccc(N2CCC(c3ccc(OC(F)(F)F)cc3)CC2)cc1	89.9 ± 15	111 ± 65
O=C(Nc1ccc(F)c(-c2nc3cc(-c4ccccc4)cnc3[nH]2)c1)N1CCCC1	99.7 ± 36	83.7 ± 5.5
CN1CCC(c2cc(-c3ccncc3)c(-c3ccc(F)cc3)[nH]2)CC1	101 ± 13	165 ± 140
CCN(CC)C(=O)N1CCN(C)CC1	92.6 ± 6.9	
CCOc1ccc(OCC(=O)Nc2cc(C)cc(C)c2)cc1	96.3 ± 4.6	
O=C(NC1CC1)c1ccc(N2CCC(Cc3ccccc3)CC2)nc1	91.7 ± 9.1	108 ± 16
Cc1cccnc1NC(=O)c1cccc(OCc2c(C)noc2C)c1	81.4 ± 11	96.3 ± 39
O=C(NC1CC1)c1ccc(CSCc2ccccc2Cl)o1	83.2 ± 21	65.8 ± 24
O=S(=O)(c1ccc(Cl)cc1)N1CCN(C(=S)NCc2ccco2)CC1	93.7 ± 22	92.6 ± 17
O=C(C1CCN(c2cc(-n3cccc3)ncn2)CC1)N1CCc2ccccc2C1	106 ± 15	59.5 ± 45
NC(=O)c1cc(Br)ccc1OCCOc1ccccc1	85.2 ± 9.9	73.4 ± 29
CNC1C(OC2C(OC3C(O)C(O)C(NC(=N)N)C(O)C3NC(=N)N)OC(C)C2(O)C=O)OC(CO)C(O)C1O (stereo unspecified)	99.9 ± 10	86.1 ± 18
Cc1nn(C(=O)Nc2cccc(C(F)(F)F)c2)c(C)c1Sc1ncccn1	25.4 ± 40	-0.122 ± 0.21
Cc1cc(Cl)ccc1NC(=O)CCc1ccc(S(=O)(=O)NCC(C)C)cc1	87.8 ± 9.9	95.4 ± 17
Cc1ccc2[nH]c3c(NCCN(C)C)ncnc3c2c1	96.1 ± 12	172 ± 110

SMILES	percent growth [1] [%]	percent growth [2] [%]
Cc1cc(C(=O)Nc2ccc(-c3ccccc3)cc2)no1	103 ± 36	118 ± 42
Cc1[nH]c2ccccc2c1C(c1cccs1)N1CCN(C)CC1 (stereo unspecified)	49 ± 25	86.1 ± 38
O=C(Nc1nnc(-c2ccc(Cl)cc2)o1)c1cccc(C(F)(F)F)c1	0	2.91 ± 3.9
Nc1cccnc1Nc1ccc(Cl)cc1	94.6 ± 4.4	101 ± 40
Cc1cc2nc(NC(=O)C(C)(C)C)nc(Cl)c2n1Cc1ccc(Cl)cc1	115 ± 19	109 ± 58
c1ccc(C[C@@H]2CN(c3nccc(Oc4ccc(-n5ccnc5)cc4)n3)CCN2)cc1	93.3 ± 12	90.5 ± 21
CCC(C)NC(=O)c1ccc(NC(=O)C2(c3ccccc3)CCCC2)cc1 (stereo unspecified)	105 ± 27	78.1 ± 25
CCOc1ccc2cc(-c3nn(C(C)(C)C)c(N)c3C(N)=O)cnc2c1	77.6 ± 17	83.1 ± 23
Cc1nc(-c2ccccn2)nc(NCCc2ccc(S(C)(=O)=O)cc2)c1Cl	131 ± 60	73.3 ± 11
NCCC(O)C(=O)N[C@@H]1C[C@H](N)[C@@H](OC2O[C@H](CN)[C@@H](O)[C@H](O)[C@H]2O)[C@H](O)C1OC1O[C@H](CO)[C@@H](O)[C@H](N)[C@H]1O (stereo partly specified)	104 ± 4.8	87.5 ± 38
O=C(N[C@H](Cc1ccccc1)C(=O)Nc1ccccc1N1CCOCC1)c1cccs1	92.7 ± 9.4	85.8 ± 16
Cc1ccc2nc(Cl)c(CNCc3cccs3)cc2c1	93.6 ± 9.5	100 ± 21
CCCCCCCCCCCCCCCCOP(=O)([O-])OCC[N+](C)(C)C	117 ± 7.1	112 ± 40
O=C(NCc1cc(Cl)cc(Cl)c1)c1c(C(F)(F)F)nc2ccccn12	84.6 ± 3.8	60.6 ± 20
COc1nc2ccc(Br)cc2cc1[C@@H](c1ccccc1)[C@@](O)(CCN(C)C)c1cccc2ccccc12	59.8 ± 13	68.8 ± 37
CC(C)(C)c1cc(C(=O)Nc2cccnc2)cc(C(=O)Nc2cccnc2)c1	80.6 ± 4.4	143 ± 90
Nc1ncnc2c1c(Cc1cccc3ccccc13)nn2CC1CCNCC1	105 ± 44	75 ± 5.4
CCCn1c(NC(=O)c2ccc3ccccc3n2)nc2ccccc21	0	0.618 ± 1.5
Cc1ccc(NC(=O)c2cc(S(=O)(=O)NC(C)(C)C)ccc2C)nc1	207 ± 200	75.6 ± 20
Cn1c(=O)c2c(S(C)(=O)=O)snc2n(C)c1=O	40.1 ± 32	93 ± 120
Cc1ccc(-c2cc(C(=O)Nc3cccnc3)c3cc(Br)ccc3n2)cc1	99.1 ± 11	69.7 ± 1.4
CC(=O)Nc1ccc(-c2noc(CC3CCCN(Cc4cccc(F)c4C)C3)n2)cc1 (stereo unspecified)	109 ± 44	108 ± 44
N=C(N)Nc1ccc(-c2ccc(-c3ccc(N=C(N)N)c(Cl)c3)o2)cc1Cl	27.7 ± 29	53.1 ± 27

SMILES	percent growth [1] [%]	percent growth [2] [%]
COc1cccc(NC(=O)c2c(NC(=O)c3cccnc3)sc3c2CCC3)c1	98.2 ± 24	86.6 ± 15
FC(F)(F)c1nnc2ccc(Cl)nn12	74.8 ± 22	85 ± 18
CCCCc1ccc(NC(=O)Nc2ccc(O[C@H]3CCCC[C@@H]3N(C)c3ccccc3)c(F)c2)cc1	77.8 ± 26	67.2 ± 2.9
COc1ccc(C2=NN(C3CCCCCC3)C(=O)[C@@H]3CC=CC[C@H]23)cc1OCCCCOc1ccc(-c2nn[nH]n2)cc1	0	0.12 ± 0.21
O=C(c1[nH]nc2c1CCCC2)N1CCN(Cc2ccc3c(c2)OCO3)CC1	81.9 ± 4.7	99.9 ± 45
O=C([C@@H](c1ccc(Cl)cc1)c1cccnc1)N1CCN(c2ccc(C(F)(F)F)cc2)CC1	89 ± 10	75.6 ± 12
O=C(NC1=NCCS1)c1sc2cc(F)ccc2c1Cl	93.8 ± 5.2	88.6 ± 14
O=C(NCc1ccco1)N1CCN(Cc2ccc(Cl)s2)CC1	97.2 ± 4.8	91.1 ± 21
CNC(=O)c1cc(S(=O)(=O)N2CCN(c3ccccn3)CC2)cs1	79.7 ± 12	129 ± 58
CS(=O)(=O)c1ccccc1C(=O)N(Cc1ccccc1)c1ccccc1	115 ± 7.9	107 ± 33
O=C(Nc1ccccc1-c1nc2c(C(=O)O)cccc2o1)c1ccccc1	68.4 ± 14	68.3 ± 5.7
CCCCS(=O)(=O)Nc1ccc2cnn(C)c2c1	92.3 ± 11	73 ± 10
O=C(C1CCN(c2nnc(-n3cccc3)s2)CC1)N1CCC(Cc2ccccc2)CC1	120 ± 18	100 ± 41
O=C(c1ccco1)N(CCCn1ccnc1)c1nc2c(Cl)cccc2s1	36.6 ± 38	34.1 ± 59
Cc1cccc(-c2nc(Nc3ccncn3)c3sccc3n2)n1	0.0155 ± 0.027	0.888 ± 0.29
O=C(Nc1cccc(Cl)c1)c1cnc(N2CCN(c3ccncc3)CC2)c(Cl)c1	62 ± 36	20.4 ± 12
O=C(C1CCCCC1)N1CC(=O)N2CCc3ccccc3C2C1 (stereo unspecified)	79.3 ± 24	102 ± 18
Nc1nc2ccc(-c3cncc(Oc4ccc(F)cc4)c3)cc2[nH]1	91.8 ± 11	111 ± 67
CNC(=O)CNc1nc(-c2ccccn2)nc2scc(-c3ccccc3)c12	87.1 ± 13	43 ± 38
C[C@H]1COc2c(N3CCN(C)CC3)c(F)cc3c(=O)c(C(=O)O)cn1c23	1.93 ± 0.63	1.55 ± 1.7
CC(C)C(Oc1cccc2ccccc12)C(=O)O (stereo unspecified)	87 ± 4.3	64 ± 22
Cc1nc2ccccn2c1C(=O)NCc1ccc(Cl)cc1	78.1 ± 14	133 ± 76
